PubChem BioAssay AID1159580 (chemical genetic matrix, 2015)
Values joined by “and” are separate entries in the source; they are usually repeats but may differ in a detail not shown here. Identical values can stand only once. The campaign covered roughly 5,500 compounds. About 2,000 (36%) were called active. Inconclusive results (about 18%) are left out. Cut-off read from the data, not from the text of the source: active = normalized growth mostly below about 0.91 (no sharp cut-off); inconclusive = no clear call, values can overlap the other calls; inactive = mostly above about 0.92. Some of the results follow.

Test: chemical genetic growth profiling, strain panel (AID 1159580);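 note: tested at 20 µM; growth read once vehicle control cultures reached saturation at 30 °C; 1 = growth at the plate median or of vehicle wells; lower values mean less growth of the strain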
Conditions: growth OD

Measured: normalized growth

CO[C@@H]1C[C@H](O[C@H]2CC[C@]3(C)C4CC[C@]5(C)[C@@H](C6=CC(=O)OC6)CC[C@]5(O)[C@@H]4CC[C@]3(O)C2)O[C@H](C)[C@@H]1O (some centres not stated)
inactive: S. cerevisiae deletion strains, locus YBR021W, strain FUR4, stronger effect = lower value 0.961 | S. cerevisiae deletion strains, locus YBR229C, strain ROT2, stronger effect = lower value 1 | S. cerevisiae deletion strains, locus YCL029C, strain bik1, stronger effect = lower value 1.02 | S. cerevisiae deletion strains, locus YDL035C, strain GPR1, stronger effect = lower value 0.905 | S. cerevisiae deletion strains, locus YDL074C, strain BRE1, stronger effect = lower value 0.987 | S. cerevisiae deletion strains, locus YDL101C, strain DUN1, stronger effect = lower value 1.02 | S. cerevisiae deletion strains, locus YDL134C, strain PPH21, stronger effect = lower value 1 | S. cerevisiae deletion strains, locus YDL185W, strain tfp1, stronger effect = lower value 1.05 | S. cerevisiae deletion strains, locus YDR101C, strain arx1, stronger effect = lower value 1.01 | S. cerevisiae deletion strains, locus YDR162C, strain NBP2, stronger effect = lower value 0.881 | S. cerevisiae deletion strains, locus YDR318W, strain mcm21, stronger effect = lower value 0.987 | S. cerevisiae deletion strains, locus YDR388W, stronger effect = lower value 1 | S. cerevisiae deletion strains, locus YEL061C, strain CIN8, stronger effect = lower value 1.01 | S. cerevisiae deletion strains, locus YER110C, stronger effect = lower value 1.02 | S. cerevisiae deletion strains, locus YER155C, strain BEM2, stronger effect = lower value 1.01 | S. cerevisiae deletion strains, locus YER167W, strain BCK2, stronger effect = lower value 0.95 | S. cerevisiae deletion strains, locus YGL078C, strain dbp3, stronger effect = lower value 0.96 | S. cerevisiae deletion strains, locus YGL086W, strain mad1, stronger effect = lower value 0.935 | S. cerevisiae deletion strains, locus YGL248W, strain PDE1, stronger effect = lower value 1.02 | S. cerevisiae deletion strains, locus YGR078C, strain PAC10, stronger effect = lower value 0.926 | S. cerevisiae deletion strains, locus YGR252W, strain gcn5, stronger effect = lower value 0.844 | S. cerevisiae deletion strains, locus YHR030C, strain SLT2, stronger effect = lower value 1.02 and 1.05 | S. cerevisiae deletion strains, locus YHR079C, strain IRE1 (second series), stronger effect = lower value 1.02 | S. cerevisiae deletion strains, locus YHR079C, strain IRE1, stronger effect = lower value 1.07 | S. cerevisiae deletion strains, locus YHR094C, strain hxt1, stronger effect = lower value 1.02 | S. cerevisiae deletion strains, locus YHR129C, strain ARP1, stronger effect = lower value 1.01 | S. cerevisiae deletion strains, locus YIL066C, strain RNR3, stronger effect = lower value 0.956 | S. cerevisiae deletion strains, locus YIL073C, strain SPO22, stronger effect = lower value 1.04 | S. cerevisiae deletion strains, locus YIR030C, strain dcg1, stronger effect = lower value 1.01 | S. cerevisiae deletion strains, locus YJL095W, strain BCK1, stronger effect = lower value 1.03 and 1.05 | S. cerevisiae deletion strains, locus YJL134W, strain LCB3, stronger effect = lower value 1.01 | S. cerevisiae deletion strains, locus YJL168C, strain set2, stronger effect = lower value 1.02 | S. cerevisiae deletion strains, locus YJL187C, strain SWE1 (second series), stronger effect = lower value 1.04 | S. cerevisiae deletion strains, locus YJR043C, strain POL32, stronger effect = lower value 0.949 | S. cerevisiae deletion strains, locus YJR066W, strain TOR1, stronger effect = lower value 0.987 | S. cerevisiae deletion strains, locus YJR075W, strain HOC1, stronger effect = lower value 0.901 | S. cerevisiae deletion strains, locus YKL009W, strain mrt4, stronger effect = lower value 0.917 | S. cerevisiae deletion strains, locus YKL068W, stronger effect = lower value 0.996 | S. cerevisiae deletion strains, locus YLR039C, strain RIC1, stronger effect = lower value 0.887 | S. cerevisiae deletion strains, locus YLR058C, strain SHM2, stronger effect = lower value 1.01 | S. cerevisiae deletion strains, locus YLR102C, strain apc9, stronger effect = lower value 1.03 | S. cerevisiae deletion strains, locus YLR113W, strain HOG1, stronger effect = lower value 0.964 | S. cerevisiae deletion strains, locus YLR262C, strain YPT6, stronger effect = lower value 0.879 | S. cerevisiae deletion strains, locus YLR268W, strain sec22, stronger effect = lower value 0.95 | S. cerevisiae deletion strains, locus YLR330W, strain CHS5, stronger effect = lower value 1.01 | S. cerevisiae deletion strains, locus YLR342W, strain FKS1 (second series), stronger effect = lower value 0.953 | S. cerevisiae deletion strains, locus YLR371W, strain rom2, stronger effect = lower value 1.05 | S. cerevisiae deletion strains, locus YML016C, strain PPZ1, stronger effect = lower value 1 | S. cerevisiae deletion strains, locus YML032C, strain rad52, stronger effect = lower value 0.988 | S. cerevisiae deletion strains, locus YML124C, strain tub3, stronger effect = lower value 1.02 | S. cerevisiae deletion strains, locus YMR078C, strain ctf18, stronger effect = lower value 1.02 | S. cerevisiae deletion strains, locus YMR263W, strain SAP30, stronger effect = lower value 1.02 | S. cerevisiae deletion strains, locus YMR307W, strain GAS1, stronger effect = lower value 0.815 | S. cerevisiae deletion strains, locus YNL067W, strain RPL9B, stronger effect = lower value 0.99 | S. cerevisiae deletion strains, locus YNL128W, strain TEP1, stronger effect = lower value 0.925 | S. cerevisiae deletion strains, locus YNL153C, strain GIM3, stronger effect = lower value 1.03 | S. cerevisiae deletion strains, locus YNL183C, strain NPR1, stronger effect = lower value 0.988 | S. cerevisiae deletion strains, locus YNL233W, strain BNI4, stronger effect = lower value 0.941 | S. cerevisiae deletion strains, locus YNL250W, strain rad50, stronger effect = lower value 0.964 | S. cerevisiae deletion strains, locus YNL271C, strain bni1, stronger effect = lower value 0.999 | S. cerevisiae deletion strains, locus YNL298W, strain CLA4, stronger effect = lower value 0.944 | S. cerevisiae deletion strains, locus YNL307C, strain MCK1, stronger effect = lower value 1.02 | S. cerevisiae deletion strains, locus YNL322C, strain KRE1, stronger effect = lower value 0.999 | S. cerevisiae deletion strains, locus YNR052C, strain pop2, stronger effect = lower value 1.02 | S. cerevisiae deletion strains, locus YOL012C, strain htz1 2.27 | S. cerevisiae deletion strains, locus YOL147C, strain pex11, stronger effect = lower value 1.02 | S. cerevisiae deletion strains, locus YOR061W, strain CKA2, stronger effect = lower value 1.01 | S. cerevisiae deletion strains, locus YOR069W, strain VPS5, stronger effect = lower value 1.01 | S. cerevisiae deletion strains, locus YOR136W, strain idh2, stronger effect = lower value 0.983 | S. cerevisiae deletion strains, locus YOR144C, strain elg1, stronger effect = lower value 1.01 | S. cerevisiae deletion strains, locus YOR231W, strain MKK1, stronger effect = lower value 1.05 | S. cerevisiae deletion strains, locus YOR316C, strain cot1, stronger effect = lower value 1.02 | S. cerevisiae deletion strains, locus YPL055C, strain LGE1, stronger effect = lower value 0.877 | S. cerevisiae deletion strains, locus YPL256C, strain CLN2, stronger effect = lower value 1.11 | S. cerevisiae deletion strains, locus YPR119W, strain clb2, stronger effect = lower value 1.02 | S. cerevisiae deletion strains, locus YPR141C, strain kar3, stronger effect = lower value 1.02 | S. cerevisiae deletion strains, locus YPR163C, strain tif3, stronger effect = lower value 0.993 | S. cerevisiae deletion strains, locus YPR167C, strain met16, stronger effect = lower value 0.934 | S. cerevisiae deletion strains, strain wtn01, stronger effect = lower value 0.921
active: S. cerevisiae deletion strains, locus YAL013W, strain DEP1, stronger effect = lower value 0.869 | S. cerevisiae deletion strains, locus YDL192W, strain arf1, stronger effect = lower value 0.888 | S. cerevisiae deletion strains, locus YDR502C, strain sam2, stronger effect = lower value 0.893 | S. cerevisiae deletion strains, locus YGR135W, strain pre9, stronger effect = lower value 0.865 | S. cerevisiae deletion strains, locus YHR200W, strain rpn10, stronger effect = lower value 0.92 | S. cerevisiae deletion strains, locus YIL125W, strain kgd1, stronger effect = lower value 0.926 | S. cerevisiae deletion strains, locus YKL085W, strain MDH1 (second series), stronger effect = lower value 0.897 | S. cerevisiae deletion strains, locus YKL085W, strain MDH1, stronger effect = lower value 0.897 | S. cerevisiae deletion strains, locus YKR001C, strain vps1, stronger effect = lower value 0.76 | S. cerevisiae deletion strains, locus YLR418C, strain cdc73, stronger effect = lower value 0.651 | S. cerevisiae deletion strains, locus YMR223W, strain ubp8, stronger effect = lower value 0.889 | S. cerevisiae deletion strains, locus YOR184W, strain ser1, stronger effect = lower value 0.606 | S. cerevisiae strains, strain wild type, stronger effect = lower value 0.899
